# Laboratory results as given in PubChem BioAssay.
# Test system: not listed separately
# Assay: probe aInhba binding on compound microarray – biochemical, small-molecule microarray, 635/667 nm fluorescence, primary screen (AID 1148);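 also: score merges 667nm spot fluorescence with signal-to-noise for antibody binding to printed compounds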
# Conditions: higher = more signal
row,Compound,composite z-score
1,CC(C)(C)N1C(=O)[C@H]2[C@H]3[C@H](O)[C@H](O)CC(=NOCc4ccccc4)[C@@H]3CC[C@H]2C1=O,-0.0986
2,O=C1[C@H]2[C@H]3[C@H](O)[C@H](O)CC(=NOC[C@@H](O)COCc4ccco4)[C@H]3CC[C@H]2C(=O)N1c1cccc(Oc2ccccc2)c1,-0.285
3,CC(C)=CCCC(C)=CCON=C1C[C@@H](O)[C@@H](O)[C@@H]2[C@@H]3C(=O)N(C[C@@H]4CCCO4)C(=O)[C@@H]3CC[C@@H]12,-0.0933
4,Cc1ccc(S(=O)(=O)N[C@@H]2COC(=O)[C@H](C)COC(=O)CC=C[C@H]2C)cc1,-0.224
5,CCc1cc2c(nc1CC)CCN(CCC(C)=NO[C@@H](C)c1cc(-c3c(C)cc(C)cc3C)no1)C2,-0.0762
6,CC(=O)OC[C@H]1O[C@@H](ON=C(C)CCN2CCc3nc(-c4ccccc4)c(-c4ccccc4)cc3C2)[C@H](OC(C)=O)[C@@H](OC(C)=O)[C@@H]1OC(C)=O,0.134
7,Cc1ccc(S[C@]2(C(=O)NCC(F)(F)F)CC(=O)N(Cc3ccccc3Cl)[C@@H]2c2ccc(CO)cc2I)cc1,-0.152
8,CO[C@@H]1COC(=O)CC=C[C@@H](C)COC(=O)[C@H](COCc2ccccc2)NC(=O)CC=C[C@H]1C,-0.128
9,O[C@@H](Cc1ccccc1)[C@H]1C2C=CCCC(c3ccccc3)=C2CN1Cc1cccc(Cl)c1 (stereo partly drawn),0.0355
10,CC(=O)OC[C@H]1O[C@H](CCON=C[C@@H](C)[C@H](OCc2ccccc2)C(C)C)C=C[C@@H]1OC(C)=O,-0.199
11,CC1(C)OCC(C(O)C2=CCCCC2=O)CO1 (stereo not drawn),-0.133
12,CO[C@@H]1COC(=O)CC=C[C@@H](C)[C@@H]2C=C[C@H](O)[C@@H](COC(=O)[C@H](C)NC(=O)CC=C[C@H]1C)O2,-0.265
13,CCCCCN1CC=CC23O[C@@H]4C=CCOC(=O)[C@@H]4[C@H]2C(=O)N(CCCCCCO)[C@@H]3C1=O (stereo partly drawn),-0.15
14,COCCCNC(=O)[C@@]1(C)c2ccccc2C(=O)N(Cc2ccc(OC(F)(F)F)cc2)[C@H]1c1ccc(CO)cc1,0.185
15,CC(C)[C@@H](OCc1ccccc1)[C@H](C)C=NO[C@H](C)c1cn([C@H](CO)Cc2ccccc2)nn1,-0.126
16,c1ccc(C2NCCc3c2[nH]c2ccccc32)cc1 (stereo not drawn),-0.101
17,O=C1NC(=O)C2C1C=CC(C(O)Cc1ccccc1)N2Nc1ccccn1 (stereo not drawn),-0.0039
18,CCOC(=O)[C@H](Cc1ccccc1)NC(=O)CCC1CC(OC(=O)NCCc2ccc(F)cc2)CC2(CCCC(COC(=O)NCC(c3ccccc3)c3ccccc3)O2)O1 (stereo partly drawn),-0.248
19,COCCOC(=O)N1C(=O)[C@@]2(c3cc(C#Cc4ccc(OC)cc4)ccc31)[C@H](C(=O)N1CCN(c3ncccn3)CC1)[C@H]1C(=O)O[C@H](c3ccccc3)[C@H](c3ccccc3)N1[C@@H]2c1ccc(OCCO)cc1,0.397
20,CC(=O)OC[C@H]1O[C@@H](ON=C[C@@H](C)[C@H](OCc2ccccc2)C(C)C)[C@H](OC(C)=O)[C@@H](OC(C)=O)[C@@H]1OC(C)=O,0.157
21,COC(=O)CC=C[C@@H](C)[C@@H](C=NO[C@H](C)c1cn([C@@H]2COC[C@H]2O)nn1)OC,-0.159
22,CC(CCN1CCc2nc(-c3ccccc3)c(-c3ccccc3)cc2C1)=NOC(C)CN1CCCCc2nc(C)c(C)cc21 (stereo not drawn),-0.0195
23,CC(=O)OC[C@H]1O[C@H](C#CCCCc2ccccc2)C=C[C@@H]1OC(C)=O,0.322
24,CCOc1ccc(N2C(=O)/C(=C/C=C/c3ccccc3OC)S(=O)(=O)C2c2cccc([N+](=O)[O-])c2)cc1 (stereo not drawn),-0.0596
25,COC(=O)[C@@H]1N=C(c2ccc(OCCCO)cc2)O[C@@H]1c1ccccc1N=[N+]=[N-],0.168
26,CCN1C(=O)[C@H]2[C@H]3[C@H](O)[C@H](O)CC(=NOC(C)CN4CCCCc5nc(C)c(C)cc54)[C@@H]3CC[C@H]2C1=O (stereo partly drawn),-0.024
27,CC(C)(C)OC(=O)CC[C@]1(C(N)=O)COC(c2ccc(OCCCO)cc2)=N1,0.923

# Biological target: Torsin-1A (Homo sapiens) (UniProt O14656)
# Assay: TOR1A wild-type binding on microarray – cell lysate, small-molecule microarray, lysate, 635/667 nm, primary screen (AID 1149)
# Conditions: COS7 hTOR1A-WT lysate, 635 nm fluorescence, higher = more signal
# Torsin-1A (Homo sapiens), sequence (O14656 whole entry, looked up): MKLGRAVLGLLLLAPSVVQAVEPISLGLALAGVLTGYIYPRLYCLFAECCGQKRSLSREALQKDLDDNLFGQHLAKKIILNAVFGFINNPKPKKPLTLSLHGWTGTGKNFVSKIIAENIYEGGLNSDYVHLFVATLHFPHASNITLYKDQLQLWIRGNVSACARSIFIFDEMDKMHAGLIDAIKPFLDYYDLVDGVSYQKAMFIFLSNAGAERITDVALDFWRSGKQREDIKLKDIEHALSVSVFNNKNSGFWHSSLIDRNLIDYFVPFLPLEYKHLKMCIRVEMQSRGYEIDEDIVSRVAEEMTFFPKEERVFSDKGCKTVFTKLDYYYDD
row,Compound,composite z-score
1,NCCCCCNC(=O)[C@@H]1C[C@@H]2C(=O)N3CCC[C@H]3C(=O)N2[C@@H]1c1cccc(OCCO)c1,-0.0659
2,C=CC[C@]1(C(=O)NCc2ccccc2)N=C(c2ccc(OCCCO)cc2)O[C@H]1c1ccccc1,1.04
3,COCCOC(=O)N1C(=O)[C@@]2(c3cc(C#CCNC(N)=O)ccc31)[C@H](c1ccc(O)cc1)N1[C@H](c3ccccc3)[C@H](c3ccccc3)OC(=O)[C@H]1[C@@H]2C(=O)N1CCCCCCC1,0.4
4,O=C1[C@H]2[C@H]3[C@H](O)[C@H](O)CC(=NO[C@@H]4O[C@H](CO)[C@@H](O)[C@H](O)[C@H]4O)[C@@H]3CC[C@H]2C(=O)N1Cc1ccc2c(c1)OCO2,0.35
5,O=C1[C@H]2[C@H]3[C@H](O)[C@H](O)CC(=NOCc4ccccc4)[C@@H]3CC[C@H]2C(=O)N1C1CCCCC1,-0.0289
6,O=C1[C@H]2[C@H]3[C@H](O)[C@H](O)CC(=NO[C@@H]4O[C@H](CO)[C@@H](O)[C@H](O)[C@H]4O)[C@H]3CC[C@H]2C(=O)N1Cc1ccc2c(c1)OCO2,0.838
7,O=C(NN=C1C[C@@H](O)[C@@H](O)[C@@H]2[C@@H]3C(=O)N(c4cccc(Oc5ccccc5)c4)C(=O)[C@@H]3CC[C@H]12)OCc1ccccc1,0.0142
8,CC(C)CON=C1C[C@@H](O)[C@@H](O)[C@@H]2[C@@H]3C(=O)N([C@@H](C)c4ccccc4)C(=O)[C@@H]3CC[C@H]12,0.466
9,CC(=O)O[C@H]1C2=C(C(=O)[C@@H]3O[C@@H]31)[C@H]1C(C)O[C@@H]2[C@@]23C(=O)[C@@H]4O[C@@H]4[C@@H](O)C2=CO[C@H](C)[C@@H]13 (stereo partly drawn),0.0116
10,CC(C)(C)N1C(=O)[C@H]2[C@H]3[C@H](O)[C@H](O)CC(=NOCc4ccccc4)[C@@H]3CC[C@H]2C1=O,0.678
11,O=C1[C@H]2[C@H]3[C@H](O)[C@H](O)CC(=NOC[C@@H](O)COCc4ccco4)[C@H]3CC[C@H]2C(=O)N1c1cccc(Oc2ccccc2)c1,0.626
12,CC(C)=CCCC(C)=CCON=C1C[C@@H](O)[C@@H](O)[C@@H]2[C@@H]3C(=O)N(C[C@@H]4CCCO4)C(=O)[C@@H]3CC[C@@H]12,2.06
13,Cc1ccc(S(=O)(=O)N[C@@H]2COC(=O)[C@H](C)COC(=O)CC=C[C@H]2C)cc1,1.06
14,CCc1cc2c(nc1CC)CCN(CCC(C)=NO[C@@H](C)c1cc(-c3c(C)cc(C)cc3C)no1)C2,-0.233
15,CC(=O)OC[C@H]1O[C@@H](ON=C(C)CCN2CCc3nc(-c4ccccc4)c(-c4ccccc4)cc3C2)[C@H](OC(C)=O)[C@@H](OC(C)=O)[C@@H]1OC(C)=O,0.054
16,Cc1ccc(S[C@]2(C(=O)NCC(F)(F)F)CC(=O)N(Cc3ccccc3Cl)[C@@H]2c2ccc(CO)cc2I)cc1,-0.396
17,CO[C@@H]1COC(=O)CC=C[C@@H](C)COC(=O)[C@H](COCc2ccccc2)NC(=O)CC=C[C@H]1C,2.33
18,O[C@@H](Cc1ccccc1)[C@H]1C2C=CCCC(c3ccccc3)=C2CN1Cc1cccc(Cl)c1 (stereo partly drawn),0.762

row,Compound,composite z-score
1,CC(=O)OC[C@H]1O[C@H](CCON=C[C@@H](C)[C@H](OCc2ccccc2)C(C)C)C=C[C@@H]1OC(C)=O,0.658
2,CC1(C)OCC(C(O)C2=CCCCC2=O)CO1 (stereo not drawn),0.429
3,CO[C@@H]1COC(=O)CC=C[C@@H](C)[C@@H]2C=C[C@H](O)[C@@H](COC(=O)[C@H](C)NC(=O)CC=C[C@H]1C)O2,1.44
4,CCCCCN1CC=CC23O[C@@H]4C=CCOC(=O)[C@@H]4[C@H]2C(=O)N(CCCCCCO)[C@@H]3C1=O (stereo partly drawn),-1.78
5,COCCCNC(=O)[C@@]1(C)c2ccccc2C(=O)N(Cc2ccc(OC(F)(F)F)cc2)[C@H]1c1ccc(CO)cc1,0.13
6,CC(C)[C@@H](OCc1ccccc1)[C@H](C)C=NO[C@H](C)c1cn([C@H](CO)Cc2ccccc2)nn1,0.353
7,c1ccc(C2NCCc3c2[nH]c2ccccc32)cc1 (stereo not drawn),0.586
8,O=C1NC(=O)C2C1C=CC(C(O)Cc1ccccc1)N2Nc1ccccn1 (stereo not drawn),0.638
9,CCOC(=O)[C@H](Cc1ccccc1)NC(=O)CCC1CC(OC(=O)NCCc2ccc(F)cc2)CC2(CCCC(COC(=O)NCC(c3ccccc3)c3ccccc3)O2)O1 (stereo partly drawn),-0.0715
10,COCCOC(=O)N1C(=O)[C@@]2(c3cc(C#Cc4ccc(OC)cc4)ccc31)[C@H](C(=O)N1CCN(c3ncccn3)CC1)[C@H]1C(=O)O[C@H](c3ccccc3)[C@H](c3ccccc3)N1[C@@H]2c1ccc(OCCO)cc1,-0.0983
11,CC(=O)OC[C@H]1O[C@@H](ON=C[C@@H](C)[C@H](OCc2ccccc2)C(C)C)[C@H](OC(C)=O)[C@@H](OC(C)=O)[C@@H]1OC(C)=O,1.68
12,COC(=O)CC=C[C@@H](C)[C@@H](C=NO[C@H](C)c1cn([C@@H]2COC[C@H]2O)nn1)OC,0.73
13,CC(CCN1CCc2nc(-c3ccccc3)c(-c3ccccc3)cc2C1)=NOC(C)CN1CCCCc2nc(C)c(C)cc21 (stereo not drawn),0.319
14,CC(=O)OC[C@H]1O[C@H](C#CCCCc2ccccc2)C=C[C@@H]1OC(C)=O,-0.0078
15,CCOc1ccc(N2C(=O)/C(=C/C=C/c3ccccc3OC)S(=O)(=O)C2c2cccc([N+](=O)[O-])c2)cc1 (stereo not drawn),1.94
16,COC(=O)[C@@H]1N=C(c2ccc(OCCCO)cc2)O[C@@H]1c1ccccc1N=[N+]=[N-],0.131
17,CCN1C(=O)[C@H]2[C@H]3[C@H](O)[C@H](O)CC(=NOC(C)CN4CCCCc5nc(C)c(C)cc54)[C@@H]3CC[C@H]2C1=O (stereo partly drawn),0.763
18,CC(C)(C)OC(=O)CC[C@]1(C(N)=O)COC(c2ccc(OCCCO)cc2)=N1,0.833
